The values that follow come from PubChem BioAssay AID652054 (National Center for Advancing Translational Sciences (NCATS), 2013).

SMILES strings stand for the structures. Out of some 360,000 compounds screened, about 9,100 (2.5%) were called active. About 4% were inconclusive and are not listed. What follows is part of a selection rich in actives, with near analogues and random picks from the rest. Unmarked numbers belong to inactive results. No stated cut-off is given here; in the data, active means max response below about -50%; inconclusive means no clear call, values can overlap the other calls; inactive means above that.
On the % scale 0 is the no-effect control and ±100 the full control effect.

D(3) dopamine receptor (Homo sapiens), sequence (P35462 whole entry, looked up): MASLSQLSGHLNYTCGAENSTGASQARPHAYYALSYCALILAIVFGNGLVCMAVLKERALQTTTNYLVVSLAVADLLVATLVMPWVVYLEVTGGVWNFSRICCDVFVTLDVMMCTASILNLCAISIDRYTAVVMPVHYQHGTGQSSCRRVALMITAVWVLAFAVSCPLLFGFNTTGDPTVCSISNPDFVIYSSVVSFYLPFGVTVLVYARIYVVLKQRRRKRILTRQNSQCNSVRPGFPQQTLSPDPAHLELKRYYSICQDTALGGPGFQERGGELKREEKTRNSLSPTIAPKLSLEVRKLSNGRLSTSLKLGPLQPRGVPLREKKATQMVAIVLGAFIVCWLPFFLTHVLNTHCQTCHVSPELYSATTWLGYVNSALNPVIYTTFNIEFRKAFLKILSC

This experiment concerns the target D(3) dopamine receptor (Homo sapiens) (UniProt P35462). As to the kind of experiment: qHTS of D3 Dopamine Receptor Antagonist: qHTS. To be noted: D3R cells, DiscoveRx beta-arrestin luminescence, antagonist mode; stronger effect = lower value. An outline of the steps: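 Cells expressing the human receptor were seeded at 1500 cells/well, incubated overnight at 37 degrees C in 5% CO2, then exposed to library compounds with dopamine controls for 90 minutes at 37 degrees C before luminescent detection.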
(In general: Quantitative high-throughput screening tests each substance at several concentrations.)
With `O=S1(=O)CC(N2CCN(Cc3ccccc3F)CC2)CN1Cc1cn(Cc2cccc(C(F)(F)F)c2)nn1` (stereo not drawn), the max response, negative = inhibition was 1.97%. To `CCc1nc2c(OCCOc3ccccc3)cccn2c1N(C)C(=O)c1ccccc1F` belongs 14.9%; to `O=C(Nc1ccc(Cl)cc1)c1csc([C@@H]2O[C@H](CO)[C@H](O)[C@H](O)[C@H]2O)n1`, -15.5%. Next, `CCCCOCCCNC(=O)C[C@@H]1C[C@@]2(C(=O)OC)CCCCC=C2N(CCC2=CCCCC2)C1=O`: 0%; `CCc1oc(-c2ccc(OC)cc2)c(C(=O)OCCCCCO)c1C(C)OCCO` (stereo not drawn): 14.5%; `O=Cc1cn(CCOc2ccc(F)cc2)c2ccccc12`: 25%. As for `COC(=O)C[C@@H]1C=C[C@@H](NS(=O)(=O)c2cccc(OC)c2)[C@@H](CO)O1`, the max response, negative = inhibition was 3.79%.

In the case of `CCN(CC(=O)Nc1ccc(NC(C)=O)cc1)C(=O)C1CC(=O)N(c2ccc3c(c2)OCCO3)C1` (stereo not drawn), the max response, negative = inhibition was 19%. To `CC(C)(Oc1ccc(C2CC2(Cl)Cl)cc1)C(=O)O` (stereo not drawn) belongs -111% (active); to `C#CCOCCOCCOCCNc1nc(N2CCN(C(=O)[C@H](C(C)C)n3cc(CCO)nn3)CC2)nc(N2CCN(C(=O)[C@H](C(C)C)n3cc(CCO)nn3)CC2)n1`, 8.41%; to `Cc1ccc(F)c(S(=O)(=O)NC(=O)C2(C)CCN2C(=O)CCc2cccs2)c1` (stereo not drawn), -4.74%. Next, `Cc1cccc(NC(=O)COc2ccc(Br)cc2C)n1`: 2.17%; `COc1cccc(-c2nc(CS(=O)CC(=O)NCc3ccc(F)cc3)c(C)o2)c1` (stereo not drawn): -12.9%.

In the case of `O=C(CSc1nnc(-c2cccnc2)n1Cc1ccco1)c1ccc(Cl)c(Cl)c1`, the max response, negative = inhibition was 25.5%. In the case of `CC(=O)NC1C(OCc2ccccc2)OC(COC(C)=O)C(OC(C)=O)C1OC(C)=O` (stereo not drawn), the max response, negative = inhibition is -50.8% (active). Consider `CN(C)Cc1ccccc1C1(O)c2ccccc2CSc2ccccc21` (stereo not drawn), for which the max response, negative = inhibition was -12.3%. Regarding `Cc1ccc(S(=O)(=O)N2CCOCC2)cc1C(=O)Nc1ccccc1N1CCCC1`, the max response, negative = inhibition was 13.7%.

For the molecule `COc1ccccc1C(CNC(=O)c1cccc(S(=O)(=O)Nc2ccc(F)cc2)c1)N(C)C` (stereo not drawn), the max response, negative = inhibition was -23.9%. Next, `O=C(COC(=O)c1ccc(S(=O)(=O)N2CCCCCC2)cc1)Nc1ccccc1C(F)(F)F`: -1.68%; `CCOC(=O)C=Cc1ccc(C(=O)OCC)[nH]1`: 20.2%.

Consider `NS(=O)(=O)c1ccc(CNC(=O)c2cc(S(=O)(=O)N3CCOCC3)ccc2N2CCCC2)cc1`, for which the max response, negative = inhibition was 0%. Next, `O=C(NC1=CC(=O)c2ccccc2C1=O)c1ccccc1`: -88.8% (active); `CCCCCCCCN1C(=O)[C@H](CC(=O)NCC23CC4CC(CC(C4)C2)C3)C[C@@]2(C(=O)OC)CCCCC=C12`: 9.16%. Next, `CC(C)CN1C(=O)CN(S(C)(=O)=O)CC1(C)C(=O)NCc1ccccc1` (stereo not drawn): 18.8%. As for `COc1cc(OC)cc(C2=Cc3ccccc3C(CC(=O)c3ccco3)N2c2ccc(-c3cnc(OC)nc3)cc2)c1` (stereo not drawn), the max response, negative = inhibition was 41.4%. As for `CN1CCn2cnc(C(=O)NCC(=O)OC(C)(C)C)c2C1=O`, the max response, negative = inhibition is -5.8%.

For the molecule `CC1(C(=O)Nc2cccc3c2CCCC3)CCN1C(=O)C1(c2ccccc2)CC1` (stereo not drawn), the max response, negative = inhibition is 11.6%. Next, `Cc1ccc(NC(=S)N(CCN(C)C)Cc2cccs2)cc1C`: -25.3%; `O=C1C2CCCN2C(=O)N1CCCCN1CCN(c2cccc(C(F)(F)F)c2)CC1` (stereo not drawn): -115% (active); `O=C(NNS(=O)(=O)Cc1ccccc1)c1ccc([N+](=O)[O-])cc1`: -19%. Regarding `COc1ccc(C2CC(c3cccc(OC)c3)=NN2c2ccc(S(N)(=O)=O)cc2)cc1` (stereo not drawn), the max response, negative = inhibition is 17.8%.

For the molecule `CCOC(=O)C(C)n1cnc2c(nnn2-c2ccc(F)cc2)c1=O` (stereo not drawn), the max response, negative = inhibition was -1.26%.

`CCN1CCN(C(c2cccnc2)c2cc(Cl)c3cccnc3c2O)CC1` (stereo not drawn): the max response, negative = inhibition was -91.7% (active).

In the case of `O=C(NCC1CCC(C(=O)O)CC1)OCc1ccccc1` (stereo not drawn), the max response, negative = inhibition was 22%. As to `Clc1ccc(-c2cccc3nccn23)cc1`, the max response, negative = inhibition is 0%. As for `Cc1cc2cc3n(c2nn1)N=C(Cl)CC3`, the max response, negative = inhibition was 10.6%.

On to `COc1ccc(S(=O)(=O)N/N=C\c2ccc(OC)c(COc3ccc(C)cc3[N+](=O)[O-])c2)cc1`, for which the max response, negative = inhibition is -59.9% (active). Next, `Cc1ccccc1S(=O)(=O)N1[C@@H](c2cccc(Cl)c2)C(C(=O)OC(C)(C)C)=CC[C@H]1c1ccc(Cl)cc1`: 6.92%. To `COc1ccc([C@H]2N[C@]3(CCCN(CC4CCCCC4)C3=O)[C@H]3C(=O)N(C)C(=O)[C@@H]23)cc1` belongs -3.44%. To `O=C1NC[C@H](CCCCN2C[C@H](Cc3ccc(O)cc3)N(CCc3ccccc3)C(=O)C2=O)N(CCc2ccccc2)C1=O` belongs 4.98%; to `C[C@@H]1CN([C@H](C)CO)C(=O)CCCn2nncc2CO[C@@H]1CN(C)C(=O)OCc1ccccc1`, -23.6%; to `COc1ccccc1CN1CCN(Cc2cc(OC)c(OC)cc2OC)CC1`, -21.9%. With `COc1ccc(-c2cc(NC=O)c3ncc(-c4ccccc4)n3c2)cc1OC`, the max response, negative = inhibition is -15.4%. `O=C(NCCCN1CCCCCC1)C1CC(=O)N(C2CCCC2)C1` (stereo not drawn): the max response, negative = inhibition was 10.5%.

On to `COc1ccc(/C=N/NC(=O)c2ccc3c(c2)OCCO3)c(OC)c1`, for which the max response, negative = inhibition was -64.3% (active).

Consider `CCc1nnc(NC(=O)c2cc(S(=O)(=O)N3CCCCC3)ccc2C)s1`, for which the max response, negative = inhibition was -2.53%. To `O=C(NC1CCN(Cc2ccccc2)CC1)c1ccc(Oc2cc(Cl)cc(Cl)c2)o1` belongs -87.6% (active); to `CCCNC(=O)C1(C)CCN1C(=O)C1(c2ccccc2)CC1` (stereo not drawn), -7.67%. To `Cc1ccc(CN2CCN(Cc3cccc(C)n3)CC2CCO)cc1` (stereo not drawn) belongs -24.5%. To `CCC1CCC/C1=N\NC(=O)c1ccc(Cl)cc1` (stereo not drawn) belongs -14%.

As for `Cc1cc(C)c(C#N)c(SCC(=O)Nc2ccccc2)n1`, the max response, negative = inhibition is -13.9%. To `O=C(NCC1CCN(Cc2ccccc2Cl)CC1)Nc1cccc(Cl)c1` belongs -29.8%; to `CCC(CC)C(C(=O)NC1CCCC1)N1CCN(c2cc(C)nc3ccccc23)CC1` (stereo not drawn), 14.1%.

Turning to `CCOC(=O)C1(CC2CCCCO2)CCN(Cc2nc(-c3cccs3)oc2C)CC1` (stereo not drawn), the max response, negative = inhibition was -99% (active). To `Cc1ccc(N=Cc2c(O)n(-c3nccs3)c(=O)c3ccccc23)c(C)c1` belongs 7.33%. To `COc1ccc(-c2ccc(CN3C(CC(C)C)C(=O)N(Cc4cn(CC5CCCCC5)nn4)CCS3(=O)=O)cc2)cn1` (stereo not drawn) belongs 0.993%; to `N#Cc1c(-c2cccs2)nc(SCC(=O)c2ccc(Br)cc2)[nH]c1=O`, 4.64%; to `COc1cc(Cn2c3ccc(NC(=O)CC(C)c4ccccc4)cc3c(=O)n2C)ccc1F` (stereo not drawn), 0%.

As to `CCOc1ccccc1-c1nc(CN2CCC(C(=O)N3CCOCC3)CC2)c(C)o1`, the max response, negative = inhibition was -15.7%. To `CNc1ccc([N+](=O)[O-])cc1C(=O)O` belongs -6.53%.

Turning to `Fc1ccccc1CCNc1nnnn1-c1ccccc1`, the max response, negative = inhibition was -77.8% (active).

For `Cc1ccc(C(=O)N[C@H](C(=O)N2CCN(c3ncccn3)CC2)C(C)C)cc1`, the max response, negative = inhibition is 0%. To `CCOC(=O)N1CCN(S(=O)(=O)c2ccc(OC)cc2)CC1` belongs 3.43%; to `Cc1nnc(SCC(=O)N/N=C/c2cn(-c3ccccc3)nc2-c2ccc(F)cc2)n1-c1ccccc1`, -52.1% (active).

In the case of `Oc1ccccc1CN1CCN(C(c2ccccc2)c2ccccc2)CC1`, the max response, negative = inhibition was -76.9% (active). To `S=c1[nH]nc(-c2ccc(Cl)cc2)n1CC1CCCO1` (stereo not drawn) belongs -72% (active); to `Cn1c(=O)[nH]c(=O)c2c1nc(N1CCN(CCO)CC1)n2CCSc1nc2ccccc2s1`, -66.2% (active); to `COc1cccc(C(O)c2ncc(-c3ccc4ccccc4c3)[nH]2)c1` (stereo not drawn), 38.7%. To `CC(C)(C)Cc1c(C2CCCCC2)nc2ccc(Br)cn12` belongs 20.9%; to `CCOC(=O)C1CCCN(C(=O)c2ccc(C)c(F)c2)CC1` (stereo not drawn), -26.1%. In the case of `CCc1ccccc1NC(=O)CSc1nnc([C@@H](NC(=O)OC(C)(C)C)C(C)CC)o1` (stereo partly drawn), the max response, negative = inhibition is -1.74%.

As for `CCOc1ccc(S(=O)(=O)NCCC(=O)NCC2CCCO2)cc1` (stereo not drawn), the max response, negative = inhibition was 20.2%. To `O=C1CC2(CCCC2)Oc2ccc(Cl)cc21` belongs 0%; to `CC1(C)OC(=O)C2=C(C[C@@H](C3CC3)O[C@H]2CCc2cccc(Cl)c2)O1`, 12.7%.

In the case of `OC(COCC1COc2ccccc2O1)CN1CCN(c2ccc(F)cc2)CC1` (stereo not drawn), the max response, negative = inhibition is -58.5% (active). To `Cc1ccc(CCC(=O)Nc2ncc(Cc3cc(Cl)ccc3Cl)s2)o1` belongs -12.7%; to `CC(C)(C)CC(=O)Nc1nc(C(N)Cc2ccc(C(F)(F)F)cc2)cs1` (stereo not drawn), 0%.

For the molecule `Cc1cc(Br)cn2c(Cc3ccsc3)c(-c3ccc(C#N)cc3)nc12`, the max response, negative = inhibition is 3.93%.

On to `Cc1ccc(S(=O)(=O)N2C[C@H]3n4c(=O)ccc(=O)n4C[C@H](OC(=O)NC4CCCC4)[C@@]3(O)C2)cc1`, for which the max response, negative = inhibition is 10.7%. To `Cc1ccc([C@@H]2CC(=O)[C@@H]3CN(S(=O)(=O)c4ccc(C)cc4)[C@H](c4ccccc4F)C[C@@H]3N2S(=O)(=O)c2ccc(Cl)cc2)cc1` belongs 4.51%. To `O=C(Cc1ccc(-n2c(=O)[nH]c3ccccc3c2=O)cc1)N1CCN(c2cccc(Cl)c2)CC1` belongs 36.6%; to `CCCOc1ccc(C2C(C(=O)c3ccc(C)o3)=C(O)C(=O)N2CCCn2ccnc2)cc1` (stereo not drawn), -63.3% (active).

For `COc1ccc(NC(=O)CCN2CCCC2)c(OC)c1`, the max response, negative = inhibition was -50.5% (active). To `CCN(CC)S(=O)(=O)c1cc([N+](=O)[O-])ccc1NNC(=O)Nc1ccccc1` belongs -56.2% (active).

Consider `COc1ccccc1NC(=O)C(CC(=O)O)Cc1cc(C)cc(C)c1` (stereo not drawn), for which the max response, negative = inhibition is -7.58%. To `CCN1CC=C2C(C#N)=C(N)C(C#N)(C#N)[C@H](c3ccoc3)[C@H]2C1` belongs -11.8%; to `Cc1cccc(CS(=O)(=O)c2ncc(Cl)c(C(=O)Nc3ccc(F)cc3)n2)c1`, -105% (active); to `O=C(CCc1ccc(O)cc1)NN=Cc1cc(Br)ccc1O`, -3.37%.
